ClpP mod: qHTS Assay for Activators of ClpP; AID 651965, 2013; 340,000 compounds, 1.9% hits; purified B. subtilis ClpP, FRET peptide cleavage, 20 min; ATP-dependent Clp protease proteolytic subunit (Bacillus subtilis (strain 168)), P80244; Potency, µM (titrated, usually from 57.5 µM); active means well fitted falling curve with a large enough effect; inconclusive means small, poorly fitted or top-dose-only effect; inactive means no such curve, though single readings can be large or run the other way; further: the source files actives as falling curves though it sought activators and does not explain the sign; nearly all actives have a fitted effect of over 65% in size
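FRET quenching reversal measured ClpP activation: 10 microg/mL B. subtilis ClpP at pH 8 with the FRET-FV decapeptide, read at 430 nm after 320 nm excitation. The 20-min minus 0-min signal was scaled between DMSO/no-enzyme wells and ADEP (5.8 microM final).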
GLP1R inv ag: GLP-1 receptor (human) inverse agonism; P43220; HEK293 GLP-1R CRE-luciferase, luminescence, 24 h; GLP-1R form is constitutively active; Potency, µM (series often up to 38.3 µM), hits mostly inhibitors; 410,000 compounds, 1.6% hits; AID 624417; further: nearly all actives have a fitted effect of over 55% in size
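Constitutively active GLP-1R drives a cAMP-responsive luciferase in stably transfected HEK293 cells; test compounds are added after overnight (12 h) attachment and left 24 hr, and signal loss in luminescence marks inhibition.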
GLP1R cytotox: cytotoxic in the GLP-1 receptor inverse agonist counter-screen | HEK293 cAMP-luciferase reporter cells, luminescence, 24 h | Potency, µM (titrated, usually from 38.3 µM), hits mostly inhibitors | 410,000 compounds, 0.13% hits;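 further: loss of luciferase light is scored as toxicity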
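Compound-treated cells are incubated 24 hr at 37 deg C under 5% CO2 after a 12 hour attachment period, then luciferase detection reagent is added and luminescence is measured following 12 min at room temperature; lowered signal indicates toxicity.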
GLP-1R agonist: activates the human GLP-1 receptor; P43220; AID 624172; Potency, µM (highest dose often 45.6 µM), usual class: activators; HEK293 GLP-1R CRE-luciferase, luminescence, 4-6 h; cells express a hypersensitive GLP-1R form; 380,000 compounds, 0.007% hits
p53 reactivator: re-activators of mutant p53. Potency, µM (titrated, usually from 92.2 µM), usual class: activators. 320,000 compounds, 0.063% hits. H1299 p53-A138V BP100-luciferase reporter, luminescence, 24 h. AID 504706; further: nearly all actives have a fitted effect of over 45% in size
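H1299 (p53-null), stable ts p53-A138V + BP100-Luc; 1000 cells/well, Opti-MEM/10% FBS; cpd 4 pt, 1:5; 24 h, 37 deg C, 5% CO2; detection reagent 10 min RT; luminescence.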
LDHA block: blocks human lactate dehydrogenase A; activity change, % (values are at about 110 or 230 µM); purified LDHA, NADH/diaphorase-resazurin fluorescence; stronger effect = lower value; P00338; 480,000 compounds, 0.15% hits; AID 1347041; in the data active means activity change below about -30%; inconclusive means mostly about -25% to -30%
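Remaining NADH was detected by diaphorase (0.133 mg/mL) converting 37 µM resazurin to fluorescent resorufin, read at 0 and 20 minutes. The preceding 5-minute room-temperature reaction used 2 nM LDHA, 0.2 mM sodium pyruvate and 0.06 mM NADH at pH 7.4.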
A number is an active result; i = inactive; ? = inconclusive; nt = no result shown; ! = a repeat was not active; [ ] = remark or other dose. Rows were chosen to be rich in hits. Some 2.9% of all compounds tested hit in one or more screens of this group. Unless noted, the call rests on the fitted dose curve; in most records, active means well fitted curve in the direction sought with a large enough effect; inconclusive means small, poorly fitted or top-dose-only effect, or another doubt; inactive means no such curve, though single readings can be large; an effect the other way counts as inactive or inconclusive.

SMILES | ClpP mod | GLP1R inv ag | GLP1R cytotox | GLP-1R agonist | p53 reactivator | LDHA block
Cc1ccc([C@@H]2CC(=O)[C@@H]3CN(S(=O)(=O)c4ccc(C)cc4)[C@H](c4ccc(Cl)cc4)C[C@@H]3N2S(=O)(=O)c2ccc(C)cc2)cc1 | i | i | i | i | nt | i
Cc1c(C#N)c(N)nc2c3c(sc12)NC(=O)CC3c1ccccc1 (configuration not stated) | i | i | i[1.53 µM] | i | i | -31.2!
CCn1c2c(c3cc(OCC(C)C)ccc31)CCCC2=O | 28µM | i | i | i | i | i
CCCCNC(=O)c1ccc2c(c1)N(CC)C(=O)c1ccccc1S2 | i | ? | i | nt | nt | i
C/C(=N\NC(=S)NCCc1ccccc1)c1ccc(C)cc1 | i | ? | 10µM | i | ? | i
N#C/C(=C\c1c(N2CCC(C(N)=O)CC2)nc2ccccn2c1=O)C(=O)NCc1ccco1 | 25.1µM | i | i[1.53 µM] | i | i | i
CCc1ccc(C(=O)COC(=O)CNC(=O)c2ccccc2)cc1 | nt | nt | nt | nt | nt | i
O=C(Nc1ccc2nc3n(c(=O)c2c1)CCCCC3)c1c(F)ccc([N+](=O)[O-])c1F | nt | ? | ? | i | i | i
CCOc1ncccc1CNC(=O)c1cc2cc(Cl)ccc2nc1C | nt | nt | nt | nt | nt | i
CCOC(=O)c1nn(-c2ccc(Cl)cc2)c2nc(-c3ccc(C)cc3)c(C#N)c(=O)n12 | 25µM | i | i | i | i | i
CCOC(=O)c1nn(-c2ccc(Cl)cc2)c2nc(CC)c(C#N)c(=O)n12 | i | i | i | i | i | i
Cc1cc(SCc2cccc([N+](=O)[O-])c2)nc(=O)[nH]1 | i | i | i | i | i | i
COc1ccc(Br)cc1CNC(=O)C1CCN(c2nnc(-n3cccc3CNc3ccc(C)cc3)s2)CC1 | i | ? | i | nt | nt | i
COc1cc(S(=O)(=O)NCCc2c(C)[nH]c3ccc(C)cc23)ccc1Br | i | 10µM | i | nt | nt | i
COc1cccc(OC)c1C(=O)Nc1ccc(-c2nc3ccccc3o2)cc1 | nt | nt | nt | nt | nt | i
Oc1c(CN2CCN(c3ccccn3)CC2)cc(Cl)c2cccnc12 | i | 0.501µM | ? | i | i | i
CCc1ccccc1Oc1nc(NCCOC)nc2cc(-c3ccccc3)sc12 | 22µM | i | i | i | nt | i
COc1ccc(-c2nnc(SCc3nnc(-c4ccccc4)o3)n2-c2ccccc2)cc1 | i | i | i | i | i | i
CC1=NN(c2nc(C)cc(C)n2)C(=O)C1Cc1ccc(C)cc1 (configuration not stated) | nt | nt | nt | nt | nt | i
O=C(NCCSCc1c(F)cccc1Cl)Nc1ccccc1 | nt | ? | i | i | i | i
CCOC(=O)c1ccccc1NC(=O)N[C@@H](C)C(=O)OC | 20µM | i | i | i | i | i
Cc1ccc(Nc2nn3c(=O)c4cc5c(cc4nc3s2)OCO5)cc1Cl | i | i | i | nt | nt | i
CN(C)c1nc(-c2ccccn2)nnc1-c1ccccc1 | i | i | ? | i | ? | i
NC(Cc1ccccc1)c1csc(Nc2ccc(C(=O)c3ccccc3)cc2)n1 (configuration not stated) | i | 10µM | ? | i | nt | i
CC(/C=C1\SC(=S)N(C(C(=O)O)C(C)C)C1=O)=C\c1ccccc1 (configuration not stated) | nt | i | ? | i | i | i
SMILES | ClpP mod | GLP1R inv ag | GLP1R cytotox | GLP-1R agonist | p53 reactivator | LDHA block
COc1ccccc1Nc1ncnc2c1c(C)c(C)n2CCCN(C)C | i | 2.2µM | i | i | i | i
CCCCc1nc(NCCNC(=O)c2ccco2)c(C#N)c2c1CSC(C)(C)C2 | 25µM | i | i | i | i | i
Cc1ccc(C2CC(=O)c3cnc(N4CCc5ccccc5C4)nc3C2)cc1 (configuration not stated) | i | i | i | i | i | i
Cn1c(=O)[nH]c(=O)c2c1ncn2CCN1CCCCC1 | i | i | i | i | i | i
O=C(O)c1ccc2oc3ccccc3c2c1 | nt | nt | nt | nt | nt | i
Fc1ccc(-n2cc(CNCCc3ccncc3)c(-c3ccccc3Cl)n2)cc1 | i | ? | i | i | i | i
CCOc1ccccc1NC(=O)Nc1cccc(NC(C)=O)c1 | i | i | i | i | i | i
COc1ccc(Br)cc1/C=C/C(=O)c1ccc(NC(C)=O)cc1 | i | 5µM | i | i | i | i
O=C(CNc1cccc2ccccc12)N/N=C/c1ccc(OC(=O)/C=C/c2ccco2)cc1 | nt | 8.91µM | i | i | i | i
O=C(O)CC1SC(=O)N(Cc2ccccc2)C1=O (configuration not stated) | i | i | i | i | i | i
O=C1NC(c2cccc(OCc3ccccc3)c2)Nc2ccccc21 (configuration not stated) | 32µM | ? | ? | i | nt | i
Cc1cc(N)n2ncc(-c3cccc(Br)c3)c2n1 | 17.8µM | ? | i | i | ? | i
CCOC(=O)CN1C(=O)N[C@@H](c2cccc(C(F)(F)F)c2)[C@H](C(C)=O)[C@H]1C | i | i | i | i | nt | i
CC(=O)N(CCCc1ccc(C(C)(C)C)cc1)CCCN(C)C | i | ? | i | i | i | i
O=C(c1ccc(S(=O)(=O)Cc2cc(F)ccc2F)c([N+](=O)[O-])c1)N1CCCC1 | nt | 8.91µM | ? | i | i | i
COc1cc(Cn2c(N)c(C#N)c3nc4ccccc4nc32)cc(OC)c1 | 32µM | i | i | i | i | i
CC1CCCC(C)N1Cc1cn2ccccc2n1 (configuration not stated) | 18µM | i | i | i | i | i
CCN1CCN(c2ccc(S(=O)(=O)N3CCCCC3)cc2NC(=O)c2cc3ccccc3o2)CC1 | 16µM | i | i | i | i | i
CCSC1=C(C#N)C(c2ccccc2C)CC(=O)N1 (configuration not stated) | i | i | i | i | i | i
O=S(=O)(Nc1nc(SCc2ccc(Cl)cc2)n[nH]1)c1ccc(F)cc1 | 17.8µM | ? | i | i | i | i
COc1ccccc1N1CCN(C(=O)c2ccc3c(c2)CCN3S(=O)(=O)c2ccccc2)CC1 | i | 7.9µM | i | i | i | i
CC1(c2cccc(Br)c2)NC(=O)NC1=O (configuration not stated) | nt | i | i | i | i | i
COc1ccc(OC)c(NC(=O)CN(c2ccc(C)cc2)S(=O)(=O)c2c(C)noc2C)c1 | i | 10µM | i | i | i | i
COc1ccccc1NC(=O)CN1CCN(c2ccccc2)CC1 | i | ? | i | i | i | i
O=C(NCCCOc1ccc([N+](=O)[O-])cc1Cl)OCc1ccccc1 | i | i | i | i | nt | i
